Assay outcomes deposited in PubChem by Broad Institute.
Statin myotox sup: protects C2C12 myotubes from simvastatin toxicity. rescue of ATP level, % at 7.49 µM. ATP luminescence, 48 h; scaled: DMSO 0, geranylgeraniol control 100. hit rate 0.78% among 330,000;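 active = mean ATP rescue above about 67%, or every replicate alone reaching that limit, limit read from the data, passing the limit was not always enough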;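 note: myotubes were challenged with 10 µM simvastatin during compound exposure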
PvdQ inh: blocks Pseudomonas aeruginosa PvdQ acylase activity | purified PvdQ acylase, fluorescence plate reader | inhibition, % at 10 µM | hit rate 0.063% among 340,000 | AID 488965; in the data active = inhibition above about 30%, passing the limit was not always enough;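 note: 0% = vehicle neutral wells and 100% = reference inhibitor wells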
miR-122 sensor: miR-122 inhibition in Huh7 cells. AID 602342. hit rate 0.3% among 340,000. activation (reporter increase), % at 12.5 µM. Huh7 miR-122 Renilla luciferase sensor, 48 h; neutral wells = 0, positive control = 100;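 active = mean replicate activation score at least 90 and every replicate individually at or above 90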;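 note: higher luciferase means less miR-122 activity so hits act as miR-122 inhibitors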
PGC1a acetyl inh: PGC1a acetylation modulation, inhibitor mode | U2OS PGC1a acetylation, AlphaScreen anti-acetyl-lysine; with virally co-expressed GCN5 acetyltransferase | inhibition, % at 15.6 µM | hit rate 0.17% among 350,000 | AID 651687;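 active = every replicate shows inhibition of at least 40%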;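 note: 0% = neutral control wells and 100% = positive control wells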
DENV2 CPE: inhibitors of DENV2 cytopathic effect. DENV2-infected cells, cytopathic effect rescue, plate reader. CPE inhibition, % at 9.99 µM. hit rate 1.7% among 350,000; in the data active = CPE inhibition above about 20%, passing the limit was not always enough; tested in BHK-21 cells;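 note: 0% = median of neutral control wells and 100% = median of positive control wells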
* hit, by the source's call; nt = no result shown; ! = a repeat was not active; [ ] = remark or other dose. Sampled rows, rich in hits. Any-hit rate of the full collection: about 2.2%.

SMILES | Statin myotox sup | PvdQ inh | miR-122 sensor | PGC1a acetyl inh | DENV2 CPE
Cc1ccc(S(=O)(=O)Nc2ccc3c(c2)C(=O)N([C@H](C)CO)C[C@@H](C)[C@H](CN(C)C(=O)Nc2ccc(F)cc2)OCCCC[C@@H](C)O3)cc1 | nt | nt | -10[16.7 µM] | 5 | -3
COc1ccc(CC(=O)Nc2cc(C)on2)cc1OC | 111* | -3 | -9 | -5 | nt
CC(=O)N(C)C[C@@H]1Oc2ncc(-c3cccc(F)c3)cc2C(=O)N([C@@H](C)CO)C[C@@H]1C | -2 | nt | -4[16.7 µM] | 0 | 12
COc1ccccc1NS(=O)(=O)c1cccc(NC(=O)c2nc3nc(C)cc(C)n3n2)c1 | 126* | -12 | 6 | -8 | nt
COC(=O)C[C@H]1C[C@H]2c3cc(NC(=O)Nc4ccccc4)ccc3O[C@H]2[C@@H](CO)O1 | -5 | nt | 0[16.7 µM] | 7 | 1
COc1ccc(COCC23N=C4SCc5ccccc5C(=O)N4[C@H](c4ccccc4O2)[C@H]3CO[Si](C)(C)C(C)(C)C)cc1 | nt | nt | nt | -36 | 28*
COc1ccc(CN(C)C[C@@H]2Oc3ccc(NS(=O)(=O)c4cccs4)cc3C(=O)N([C@@H](C)CO)C[C@H]2C)cc1 | nt | nt | 1[16.7 µM] | -8 | 32*
O=C(C1=C[C@H](c2ccc3c(c2)Cc2ccccc2-3)C[C@H](OCCCCO)O1)N1CCCCC1 | nt | nt | nt | -4 | 0
CCOc1ccccc1N(CC(=O)Nc1ccc(OC)cc1)S(=O)(=O)c1ccccc1 | 21 | -3 | 30 | 0 | 28*
COc1ccc2c3c(n(C)c2c1)[C@H](CO)N(CC1CC1)CC31CN(C(=O)c2ccccc2)C1 | nt | nt | nt | -5 | -2
CCC(=O)N1[C@@H]2c3ccc(-c4ccncc4)c(=O)n3C[C@H]1[C@H](CO)[C@H]2C(=O)NC1Cc2ccccc2C1 | -65 | nt | nt | nt | -8
COCC(=O)N1[C@@H](CO)[C@@H](c2ccccc2)C12CN(C(=O)NC1CCCCC1)C2 | nt | nt | nt | 7 | 1
O=C(NCC(F)(F)F)[C@@H]1[C@@H](CO)[C@@H]2Cn3c(cccc3=O)[C@@H]2N1C(=O)c1ccccc1F | -5 | nt | nt | nt | 14
CO[C@H]1CN(C)C(=O)c2cc(NC(=O)c3cccc(F)c3)ccc2OC[C@H](C)N(CC2CC2)C[C@@H]1C | 17 | nt | nt | -3 | -6
COc1ccccc1-c1ccc([C@H]2[C@H](C#N)N[C@@H]2CO)cc1 | 0 | nt | nt | -2 | 4
N#CCN(N=Nc1ccccc1)c1ccccc1 | -8 | 75* | 0 | -14 | 7
O=C1/C(=C/c2ccccc2[N+](=O)[O-])COc2ccccc21 | 169* | 5 | 11 | -121 | 4
O=C(Nc1ccc(F)cc1)C1CCCN(S(=O)(=O)c2ccc3[nH]c(=O)ccc3c2)C1 (stereo not given) | 2 | -9 | 2 | 5 | 115*
C[C@@H]1CN([C@H](C)CO)C(=O)c2cccc(NC(=O)Nc3ccc(F)cc3)c2O[C@H]1CN(C)Cc1ccc(C(=O)Nc2ccccc2N)cc1 | nt | nt | nt | -1 | 0
S=c1[nH]cc(-c2ccccc2)n1-c1ccccc1 | 98* | -1 | 0 | -7 | nt
CC(C)NC(=O)Nc1ccc2c(c1)CC(=O)N([C@@H](C)CO)C[C@H](C)[C@H](CN(C)Cc1ccc(C(=O)O)cc1)O2 | 6 | nt | -1[16.7 µM] | -1 | 17
COc1ccc(S(=O)(=O)N[C@H]2CC[C@@H](CC(=O)NCc3ccccc3F)O[C@H]2CO)cc1 | 4 | nt | nt | -5 | 59*
COc1ccc(C2CC(=O)Oc3c(C(CCN4CCCCC4)c4ccc(N(C)C)cc4)c(OC)cc(OC)c32)cc1 (stereo not given) | 121* | -13 | 5 | -26 | -12
Cc1cc(C)c(C#N)c(N2CCN(c3ccccc3)CC2)n1 | -11 | -17 | 2 | 49* | -2
O=c1cc(CSc2nnc(COc3ccc(Cl)cc3)o2)c2ccccc2[nH]1 | 4 | -10 | 5 | 4 | nt
SMILES | Statin myotox sup | PvdQ inh | miR-122 sensor | PGC1a acetyl inh | DENV2 CPE
C/C=C/c1ccc2c(c1)O[C@@H](CN(C)Cc1ccc(C(=O)O)cc1)[C@H](C)CN([C@H](C)CO)S2(=O)=O | 14 | nt | 19[16.7 µM] | 3 | 2
CO[C@@H]1CN(C)C(=O)c2cc(NC(=O)Nc3cccc(F)c3)ccc2OC[C@H](C)N(C(=O)C2CC2)C[C@H]1C | -3 | nt | -1[16.7 µM] | -3 | nt
COCCNC(=O)c1c(CS(=O)(=O)c2ccccc2)noc1C(=O)NCc1ccccc1 | 96* | -15 | 1 | 21 | -8
CCCC(=O)Nc1ccc2c(c1)OC[C@H](C)N(C(=O)c1ccccn1)C[C@@H](C)[C@H](OC)CN(C)C2=O | 10 | nt | nt | -9 | 22*
CCOc1ccc(NC(=O)CN(c2ccc(OC)cc2)S(C)(=O)=O)cc1 | 111* | -14 | -6 | -6 | nt
COc1ccccc1NC(=O)CN1C(=O)CCS(=O)(=O)c2ccccc21 | 125* | -8 | 10 | -15 | nt
CO[C@H](CN(C)S(=O)(=O)c1ccc(C)cc1)[C@@H](C)CN(C(=O)Nc1ccccc1F)[C@H](C)CO | 3 | nt | nt | 3 | 30*
C[C@H](CO)N1C[C@H](C)[C@H](CN(C)CC2CCCCC2)Oc2ccc(NS(=O)(=O)c3ccc(F)cc3)cc2CC1=O | -16 | -3 | -6[16.7 µM] | 1 | -7
CC(C)C#Cc1ccc2c(c1)O[C@@H](CN(C)Cc1ccccc1)[C@@H](C)CN([C@@H](C)CO)S2(=O)=O | -12 | nt | -6[16.7 µM] | 99* | 2
Cc1cccc(S(=O)(=O)N2CCCCN3[C@H](C2)[C@H](c2ccc(-c4ccccc4)cc2)[C@@H]3CO)c1 | nt | nt | 23[16.7 µM] | -11 | -11
Cc1noc(C)c1S(=O)(=O)N(C)C[C@@H]1Oc2c(NS(=O)(=O)c3ccccc3)cccc2C(=O)N([C@H](C)CO)C[C@@H]1C | -17 | nt | 31[16.7 µM] | 6 | 1
CCOc1ccccc1C=C1SC(=S)NC1=O | -27 | 2 | -2 | 0 | 35*
C[C@H](CO)N1C[C@H](C)[C@H](CN(C)CC2CC2)Oc2ccc(NC(=O)Cc3ccccc3)cc2C1=O | 5 | nt | 4[16.7 µM] | nt | 17
CCCCCn1c(CCC(=O)Oc2ccccc2OC)nc2c1c(=O)[nH]c(=O)n2CCCC | 129* | -14 | -1 | -10 | nt
Fc1ccccc1COc1ccc(-c2nnn(Cc3ccccc3F)n2)cc1 | 120* | -7 | 3 | 1 | 3
